Source: PubChem BioAssay AID1159580 (chemical genetic matrix, 2015)
About 2,000 (36%) of roughly 5,500 compounds were called active. Roughly 18% stayed inconclusive and do not appear here. No stated cut-off is given here; in the data, active means normalized growth mostly below about 0.91 (no sharp cut-off); inconclusive means no clear call, values can overlap the other calls; inactive means mostly above about 0.92. This is one part of the list.

Experiment: chemical genetic growth profiling, strain panel (AID 1159580);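 further: tested at 20 µM; growth read once vehicle control cultures reached saturation at 30 °C; 1 = growth at the plate median or of vehicle wells; lower values mean less growth of the strain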
Details: S. cerevisiae deletion strains, growth OD

Measured: normalized growth

O=C(O/N=C1/CCCc2[nH]c3ccccc3c21)C1CCCCC1
inactive: locus YAR019C, strain CDC15, hits give low values 0.972 | locus YBL105C, strain PKC1, hits give low values 0.959 | locus YBR135W, strain CKS1, hits give low values 0.964 | locus YBR136W, strain MEC1, hits give low values 0.947 | locus YBR160W, strain CDC28, hits give low values 0.962 | locus YDL017W, strain CDC7, hits give low values 0.955 | locus YDL028C, strain MPS1, hits give low values 0.962 | locus YDL101C, strain DUN1, hits give low values 0.973 | locus YDL108W, strain KIN28, hits give low values 0.931 | locus YDL132W, strain cdc53, hits give low values 0.97 | locus YDL214C, strain PRR2, hits give low values 0.881 | locus YDR052C, strain DBF4, hits give low values 0.971 | locus YDR054C, strain cdc34, hits give low values 0.951 | locus YDR226W, strain ADK1, hits give low values 0.962 | locus YDR477W, strain SNF1, hits give low values 0.905 | locus YER123W, strain YCK3, hits give low values 0.821 | locus YER133W, strain GLC7, hits give low values 0.888 | locus YFL009W, strain cdc4, hits give low values 0.973 | locus YFL029C, strain CAK1, hits give low values 0.966 | locus YFR003C, strain YPI1, hits give low values 0.961 | locus YFR019W, strain FAB1, hits give low values 0.918 | locus YFR028C, strain CDC14, hits give low values 0.975 | locus YGR040W, strain KSS1, hits give low values 0.856 | locus YGR052W, strain FMP48, hits give low values 0.914 | locus YGR092W, strain DBF2, hits give low values 0.845 | locus YHR030C, strain SLT2, hits give low values 0.971 | locus YHR079C, strain IRE1, hits give low values 0.963 | locus YHR082C, strain KSP1, hits give low values 0.899 | locus YHR205W, strain SCH9, hits give low values 0.873 | locus YIL147C, strain SLN1, hits give low values 0.962 | locus YJL095W, strain BCK1, hits give low values 0.942 | locus YJL128C, strain PBS2, hits give low values 0.935 | locus YJL157C, strain FAR1, hits give low values 0.884 | locus YJR016C, strain ILV3, hits give low values 0.951 | locus YJR066W, strain TOR1 (second series), hits give low values 0.902 | locus YJR066W, strain TOR1, hits give low values 0.895 | locus YKL048C, strain ELM1, hits give low values 0.925 | locus YKL067W, strain YNK1, hits give low values 0.909 | locus YKL101W, strain HSL1, hits give low values 0.878 | locus YKL193C, strain SDS22, hits give low values 0.97 | locus YKL203C, strain TOR2, hits give low values 0.931 | locus YLR113W, strain HOG1, hits give low values 0.966 | locus YLR133W, strain CKI1, hits give low values 0.9 | locus YLR403W, strain SFP1, hits give low values 0.903 | locus YML070W, strain DAK1, hits give low values 0.846 | locus YMR001C, strain CDC5, hits give low values 0.966 | locus YMR205C, strain PFK2 (second series), hits give low values 0.895 | locus YMR277W, strain FCP1, hits give low values 0.956 | locus YNL006W, strain LST8, hits give low values 0.992 | locus YNL020C, strain ARK1, hits give low values 0.872 | locus YNL161W, strain CBK1, hits give low values 0.963 | locus YNL183C, strain NPR1, hits give low values 0.896 | locus YNL207W, strain RIO2, hits give low values 0.959 | locus YNL222W, strain SSU72, hits give low values 0.967 | locus YNL307C, strain MCK1 (second series), hits give low values 0.911 | locus YOL078W, strain AVO1, hits give low values 0.963 | locus YOL136C, strain PFK27, hits give low values 0.857 | locus YOR061W, strain CKA2, hits give low values 0.845 | locus YOR119C, strain RIO1, hits give low values 0.948 | locus YOR231W, strain MKK1, hits give low values 0.951 | locus YOR329C, strain SCD5, hits give low values 0.972 | locus YPL031C, strain PHO85, hits give low values 0.894 | locus YPL153C, strain RAD53, hits give low values 0.887 | locus YPL204W, strain HRR25, hits give low values 0.908 | locus YPL209C, strain IPL1, hits give low values 0.965 | locus YPL256C, strain CLN2, hits give low values 0.933 | locus YPR025C, strain CCL1, hits give low values 0.961 | locus YPR106W, strain ISR1, hits give low values 0.962 | locus YPR111W, strain DBF20, hits give low values 0.969 | strain NNK1, hits give low values 0.967 | strain TSCII, hits give low values 0.967
